Laboratory results from PubChem BioAssay (EPA / NIEHS).
“And” between values parts separate entries of the source, which are not always exact repeats. Equal values may be shown once. The source made the active and inactive calls. Rule for the calls: active = hit-call score of the fitted dose curve at least 0.9, where 1 is the maximum; inactive = score below 0.9.

Experiment: BSK_LPS_SRB: Viability Assessment in the BioMAP Diversity Plus: LPS Assay (AID 2283079);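 note: measured one day after compound addition; fitted in both directions against DMSO so loss or gain of signal counts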
Settings: primary human HUVEC with PBMC
Experimental: BSK_LPS is a cell-based, multiplexed-readout assay that uses umbilical vein endothelium and peripheral blood mononuclear cells, a human vascular primary cell co-culture, with measurements taken at 24 hours after chemical dosing in a 96-well plate.BSK_LPS_SRB is an assay component measured in the BSK_LPS assay. It measures 0.1% sulforhodamine related to cell death using Sulforhodamine staining technology.Data from the assay component BSK_LPS_SRB was analyzed into 1 assay endpoint. This assay endpoint, BSK_LPS_SRB, was analyzed with bidirectional fitting relative to DMSO as the negative control and baseline of activity. Using a type of viability reporter, gain or loss-of-signal activity can be used to understand changes in the signaling. Furthermore, this assay endpoint can be referred to as a primary readout, because this assay has produced multiple assay endpoints where this one serves a signaling function. To generalize the intended target to other relatable targets, this assay endpoint is annotated to the cell morphology intended target family, where the subfamily is cell conformation.
The levels of cell surface (or secreted, indicated by the prefix "s") biomarker endpoints were measured by ELISA. Overt cytotoxicity to cells in confluent adherent cultures (all systems other than the BT system) was assessed by measuring total protein levels using sulforhodamine B (SRB) staining in parallel cultures at the time of biomarker measurements, indicated as SRB endpoints. For proliferation assays for adherent cell types, individual cell types are cultured at sub-confluence and relative cell numbers quantified by SRB staining at time points optimized for each system (48 h: 3C and CASM3C systems; 72 h: BT and HDF3CGF systems; 96 h: SAg system). SRB was performed by staining cells with 0.1% SRB after fixation with 10% TCA and reading wells at 560 nm.Viability and proliferation of PBMC (T cells) was quantified by Alamar Blue reduction for the SAg and BT systems. For PBMC viability (referred to as PBMC Cytotoxicity within the assay endpoint names), cells were plated (75,000/well in a 96-well plate) and then chemical samples added for 1 h before addition of activators, SEB and TSST-1 (20 ng/mL final concentration each). Cells were incubated for 90 h. Then, Alamar Blue (20 uL/well) (Invitrogen, Cat DAL1100) was added for 6 h, and the plates were read with a fluorescence microplate reader at 546/580 nm (excitation/emission). For PBMC proliferation, cells were plated and activated as above but incubated for only 16 h prior to addition of Alamar Blue. Plates were read after 6 h.

SMILES	outcome	AC50
COC(OC)(C(=O)c1ccccc1)c1ccccc1	inactive	–
CCN1CN(CC)CN(CC)C1	inactive	–
C=C(C)C(=O)OCCCCCCCCCCCC	inactive	–
CC(C)[N+](C)(CCOC(=O)C1c2ccccc2Oc2ccccc21)C(C)C	–	3.97 µM (active)
CCCCCCOC(=O)CCCCC(=O)OCCCCCC	inactive	–
CC1=CC=C(C(C)C)CC1	inactive	–
COc1ccc(C(=O)/C(Br)=C\C(=O)O)cc1	–	27.9 µM (active) and 31 µM (active)
Oc1c(Cl)cc(Cl)c(Cl)c1Cl	–	20 µM (active)
CCOC(=O)C1=NOC(c2ccccc2)(c2ccccc2)C1	inactive	–
C1CNCCN1	inactive	–
CC=C(C)C(C)=O	inactive	–
CC(Cl)COP(=O)(OCC(C)Cl)OCC(C)Cl (stereo not given)	inactive	–
CC(CCC(=O)O)(c1ccc(O)cc1)c1ccc(O)cc1	inactive	–
CC(c1cc(C(C)(C)C)cc(C(C)(C)C)c1O)c1cc(C(C)(C)C)cc(C(C)(C)C)c1O	inactive	–
CCCCCC1=CCCC1=O	inactive	–
C=CC(=O)OCC(C)OCC(C)OCC(C)OC(=O)C=C (stereo not given)	–	22.9 µM (active)
C=CCCCCCCCCC=O	inactive	–
CC1(C)CC(O)CC(C)(C)N1[O]	inactive	–
CCOC(=O)/C=C\C(=O)OCC	inactive	–
Cc1c(O)cccc1O	inactive	–

SMILES	outcome	AC50
C=CC(=O)OCCCCCCOC(=O)C=C	–	20 µM (active)
Nc1ccc(C(=O)O)cc1	inactive	–
CCCCCCC=O	inactive	–
O=C1CCCCCCCCCCC1	inactive	–
C=CC(=O)OCCCCCCCC(C)C	inactive	–
CCCCCCCCC(CO)CCCCCC (stereo not given)	inactive	–
CC(C)c1cccc(C(C)C)c1N	inactive	–
O=C(Oc1ccccc1)c1ccccc1C(=O)Oc1ccccc1	inactive	–
C=CC(=O)NC(C)(C)C	inactive	–
CCCCCCCCCCCC(=O)N(C)CC(=O)O	inactive	–
CCCCCCCCCCCC(C)=O	inactive	–
CC(C)C(=O)OCCc1ccccc1	inactive	–
Fc1ccc(Br)cc1	inactive	–
CCc1cccc(C)c1N(C(=O)CS(=O)(=O)O)C(C)COC (stereo not given)	inactive	–
O=C(O)C(F)(F)C(F)(F)C(F)(F)C(F)(F)C(=O)O	inactive	–
O=C(Cl)c1c(Cl)c(Cl)c(C(=O)Cl)c(Cl)c1Cl	inactive	–
CC(C)CCCCCOC(=O)CS	inactive	–
c1ccc(Nc2cccc3ccccc23)cc1	–	31.5 µM (active) and 32.4 µM (active)
Nc1cccc(N)n1	inactive	–
Oc1ccc(/C=C/c2cc(O)cc(O)c2)cc1	–	20 µM (active)
